# From PubChem BioAssay
# In the library only some 2.4% were active in any assay of this set; here they are far more common.
# CHT block = inhibitors of human choline transporter CHT; High affinity choline transporter 1 (Homo sapiens), Q9GZV3; CHT-expressing cells, membrane potential dye, choline response; hits give low values; B-score at 10 µM; 310,000 compounds, 0.86% hits; AID 488975, 2010;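 active means B-score over 3 SD under the library average, and starting fluorescence ratio not unusually high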;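 further: choline stimulus applied at its EC90 after an EC20 pre-addition; B-score computed on integrated fluorescence ratio after choline addition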
# CHT allo act = CHT positive allosteric modulators, primary screen, cell-based, membrane potential dye, choline EC20; High affinity choline transporter 1 (Homo sapiens), Q9GZV3; CHT-expressing cells; hits give high values; LV-AA mutant CHT in HEK293 cells; B-score at 10 µM; 310,000 compounds, 0.49% hits; AID 488977, 2010;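 active means initial fluorescence not abnormally high and integrated response B-score, plate-corrected, over 3 SD above library mean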
# TMEM16A inh = TMEM16A chloride channel inhibitors, primary screen, cell-based, HTS; Anoctamin-1 (Mus musculus), Q8BHY3; HEK293 TMEM16A/YFP iodide influx fluorescence, ionomycin; normalized B-score (activity score, 25-100; higher = stronger inhibition) at 10 µM; 310,000 compounds, 1.2% hits;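 active means ratio plate-corrected score three or more library SD toward inhibition, starting fluorescence score within five deviations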;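 further: score derived from kinetic fluorescence span divided by baseline fluorescence per well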
# ANO1 activ = TMEM16A chloride channel activators or potentiators, primary screen, cell-based, HTS; Anoctamin-1 (Mus musculus), Q8BHY3; HEK293 TMEM16A/YFP-H148Q/I152L, iodide quench fluorescence; hits give low values; B-score at 10 µM; 340,000 compounds, 0.3% hits; AID 623877, 2012;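 active means fluorescence-ratio B-score plate-corrected deviation score at least 3 library SD below zero, with starting fluorescence score within 5 deviations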;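 further: channel opened by trigger with iodide after compound preincubation; score built on the fluorescence ratio of max minus min over baseline; more negative score means more quench and so TMEM16A activation or potentiation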
# TMEM16A reconf = TMEM16A chloride channel inhibitors, confirmation, cell-based, re-confirmation | shares compounds with TMEM16A inh | HEK293 TMEM16A/YFP-H148Q, iodide quench fluorescence; ionomycin added to raise cell calcium | inhibition, % at 10 µM | 2,300 compounds, 39% hits | AID 652189, 2013;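 active means mean duplicate percent inhibition, scaled so buffer wells are 0 and the reference blocker 100, over three buffer SD above buffer mean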
# TMEM16A Ca cntr = calcium mobilization in TMEM16A/YFP HEK293 cells, confirmation, counter-screen for TMEM16A inhibitor project; shares compounds with TMEM16A inh; AID 652231, 2013; 2,300 compounds, 2% hits; calcium response (% of ionomycin), % at 10 µM; Fluo4 calcium mobilization;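 active means duplicate-averaged calcium signal over 20% of the ionomycin maximum, relative to buffer baseline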;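 further: each well's signal is peak minus trough fluorescence divided by its pre-addition baseline; 0% = buffer wells and 100% = ionomycin wells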
# Parental YFP cnt = iodide YFP quench changes in parental YFP-HEK293, counter-screen for TMEM16A inhibitor project, cell-based; ionomycin; 2,300 tested, under 10 active; shares compounds with TMEM16A inh; YFP ratio F(max-min)/F0 at 10 µM;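 active means yellow fluorescent protein signal ratio exceeding the buffer control mean by over 5 SD of those controls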;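 further: ratio is mean of duplicate wells from kinetic YFP trace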
# ClC-1 inh = ClC-1 chloride channel inhibition, selectivity assay for TMEM16A inhibitor project, cell-based, voltage-dependent ClC-1 | shares compounds with TMEM16A inh | CHO ClC-1-YFP, iodide influx fluorescence quench; iodide control reads 0, buffer control 100 | ratio percent, % at 10 µM | 2,300 tested, under 10 active;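 active means duplicate-mean ratio percent above the mean of iodide-only control wells, which defines zero, plus 5 of their SD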;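 further: higher percent means stronger block of ClC-1 iodide influx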
# An asterisk follows results filed as active; i = inactive; . = not tested or not shown.
SMILES,CHT block,CHT allo act,TMEM16A inh,ANO1 activ,TMEM16A reconf,TMEM16A Ca cntr,Parental YFP cnt,ClC-1 inh
COc1ccc(Cc2nc(C(=O)Nc3ccc(OC)cc3)cs2)cc1,i,i,25*,i,i,i,-0.943,-21.5
O=C(NC1CCCC1)c1ccc(CS(=O)(=O)Cc2ccccc2F)o1,i,i,i,i,.,.,.,.
CC1CCCC(NC(=O)C2CCN(C(=O)Nc3ccccc3)CC2)C1C (stereo unspecified),i,i,i,i,.,.,.,.
O=C(NC(NCc1cccnc1)C(Cl)(Cl)Cl)c1cccc2ccccc12 (stereo unspecified),i,i,i,i,.,.,.,.
CC(C)CC1Nc2ncnc(N3CCN(c4ccccc4)CC3)c2N(Cc2ccc(Cl)cc2)C1=O (stereo unspecified),i,i,i,i,.,.,.,.
Cc1csc2ncnc(N3CCN(C(=O)Nc4ccc(OC(F)(F)F)cc4)CC3)c12,i,i,100*,i,16.5%*,i,-1.48,-11.5
CC(=O)c1c(O)cc(O)c(C(C)=O)c1O,i,i,100*,i,31.0%*,i,-1.1,-9.5
CCOc1ccc(Nc2nc(NCCN3CCOCC3)nc(OC)n2)cc1,i,i,100*,i,i,i,-0.942,-9.5
Cc1c(C)c2ccc(OC(C)C(=O)NCCc3c[nH]c4ccccc34)cc2oc1=O (stereo unspecified),i,i,i,i,.,.,.,.
Cn1c(N2CCN(c3ccccn3)CC2)nc2c1c(=O)n(Cc1ccccc1Cl)c(=O)n2C,i,i,i,i,.,.,.,.
CCCN(CC(=O)c1cc(C)n(C)c1C)S(=O)(=O)c1cccc(C(F)(F)F)c1,i,i,100*,i,i,i,-0.852,-5.5
CC(C)(C)C1=Nn2c(nnc2-c2ccccc2F)SC1,i,i,i,i,.,.,.,.
CCn1cc(S(=O)(=O)CC(=O)Nc2ccc(OC)cc2)c2ccccc21,i,i,i,i,.,.,.,.
COc1ccc(CN2CCNC(=O)C2CC(=O)NCC2CCOCC2)cc1C (stereo unspecified),.,.,.,i,.,.,.,.
Cc1ccc(C(=O)N(Cc2nc3ccccc3c(=O)[nH]2)C2CCCC2)cc1,i,i,100*,i,i,i,-1.04,-12.0
O=c1c(Sc2ccccc2)c(C(F)(F)F)[nH]n1-c1ccccc1,i,i,100*,i,23.5%*,i,-1.03,-16.5
CC(=O)Nc1ccc(/C=N/N2C(=O)NC(C)(c3ccc(OC(F)F)cc3)C2=O)cc1 (stereo unspecified),i,i,100*,-13.3*,93.0%*,i,-0.958,-5.5
O=C1CC(N2CCN(c3ccc(Cl)cc3)CC2)C(=O)N1c1ccc(F)cc1 (stereo unspecified),i,i,i,i,.,.,.,.
O=C(Nn1c(-c2ccc(Br)cc2)nc2ccccc2c1=O)c1ccc([N+](=O)[O-])cc1,i,i,25*,i,i,i,-1.1,-8.5
N#CCSc1nnc(COc2ccccc2)n1-c1ccccc1,i,i,25*,i,i,i,-1.08,5.5
Cc1ccccc1CN1C2=NCCN2c2ccccc21,i,i,i,i,.,.,.,.
COc1ccc(Cc2nc(C(=O)NCc3ccccc3OC)cs2)cc1,i,i,i,i,.,.,.,.
O=C(COc1ccc(Nc2ccccc2)cc1)Nc1ccncc1,i,i,100*,i,18.5%*,i,-0.931,-15.0
